Measured values as given in PubChem BioAssay (NCATS).
Results filed as inconclusive are left out. Some compounds were tested as several samples or in several runs, with calls that do not always agree. The source made the active and inactive calls. Calls come from the whole dose curve; as a rule, active = well fitted curve in the direction sought with a large enough effect; inconclusive = small, poorly fitted or top-dose-only effect, or another doubt; inactive = no such curve, though single readings can be large; an effect the other way counts as inactive or inconclusive.

How the values were obtained:
[1] = target: Glutathione peroxidase 1 (Homo sapiens) (UniProt P07203); assay: Primary qHTS Assay for Inhibitors of Recombinant Selenoprotein Glutathione Peroxidase 1 (GPX1) (AID 1845191); note: nearly all actives have a fitted effect of over 65% in size; for activity, negative = inhibition: % is set by controls: 0 for no effect and ±100 for the full control effect
Sequence of Glutathione peroxidase 1 (Homo sapiens) (P07203 whole entry, looked up): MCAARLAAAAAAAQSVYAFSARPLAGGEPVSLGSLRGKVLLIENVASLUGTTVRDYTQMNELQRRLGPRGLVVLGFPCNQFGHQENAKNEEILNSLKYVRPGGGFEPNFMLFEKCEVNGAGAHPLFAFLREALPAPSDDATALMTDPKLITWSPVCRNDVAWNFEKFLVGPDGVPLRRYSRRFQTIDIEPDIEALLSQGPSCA
Summary of the method: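 NADPH consumption tracked by fluorescence at 340/450 nm between t=0 and t=15 min, room temperature. Final mix: 10 nM GPX1, 100 nM glutathione reductase, 1 mM GSH, 0.5 mM NADPH, 0.5 mM cumene hydroperoxide, 0.01% BSA; 30 min compound–enzyme preincubation.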

[2] = target: Phospholipid hydroperoxide glutathione peroxidase GPX4 (Homo sapiens) (UniProt P36969); assay: Primary qHTS Assay for Inhibitors of Recombinant Selenoprotein Glutathione Peroxidase 4 (GPX4) (AID 1845192); note: nearly all actives have a fitted effect of over 65% in size; note: potency is the fitted concentration of half-maximal effect
Sequence of Phospholipid hydroperoxide glutathione peroxidase GPX4 (Homo sapiens) (P36969 whole entry, looked up): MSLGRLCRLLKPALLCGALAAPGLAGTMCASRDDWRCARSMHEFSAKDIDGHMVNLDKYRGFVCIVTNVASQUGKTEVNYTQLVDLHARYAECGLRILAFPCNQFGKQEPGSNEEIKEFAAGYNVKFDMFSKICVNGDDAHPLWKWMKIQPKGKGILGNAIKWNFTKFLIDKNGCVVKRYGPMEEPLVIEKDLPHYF
Summary of the method: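 NADPH consumption followed by fluorescence at 340/450 nm, t=0 and after 15 min at room temperature. Reaction started with cumene hydroperoxide (0.5 mM final) after 30 min compound–GPX4 preincubation; final 200 nM GPX4, 100 nM GR, 1 mM GSH, 0.5 mM NADPH.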

[3] = target: Luciferin 4-monooxygenase (Photinus pyralis) (UniProt P08659); assay: Primary firefly luciferase (FLuc) qHTS assay for identification of artifact compounds. (AID 1845220); note: nearly all actives have a fitted effect of over 60% in size; note: potency is the fitted concentration of half-maximal effect
Summary of the method: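 FLuc 10 nM; luciferin 10 uM; ATP 10 uM; Tris-acetate pH 7.6, Mg-acetate 10 mM; 15 min RT preincubation; 5 min reaction; luminescence.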

[4] = Primary fluorescence-based thiol-reactive (MSTI) qHTS assay for identification of artifact compounds. (AID 1845221); note: nearly all actives have a fitted effect of over 65% in size; note: potency is the fitted concentration of half-maximal effect;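 for activity change, negative = thiol reactive: series mostly up to about 54 µM; thiol-reactive compounds lower the probe fluorescence signal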
Summary of the method: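 Curve-fitted percent inhibition (4-parameter Hill) derived from fluorescence, Ex 525/Em 598 nm, scaled with Acetyl-MSTI and MSTI; 1 h incubation at room temperature.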

[5] = tested on: Nanoluciferase (engineered Oplophorus gracilirostris luciferase); assay: Primary Nanoluciferase (NLuc) qHTS assay for identification of artifact compounds. (AID 1845222);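 note: NLuc secreted into diluted conditioned medium of S16 cells; series mostly up to about 54 µM; 0% = DMSO and -100% = no enzyme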
Summary of the method: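 NLuc from S16 cell medium (1:55) plus test compounds, 15 min, room temperature. Luminescence after Nano-Glo (1:100) addition, 5 min.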

[6] = Quantitative High-Throughput drug screen in 47 multiple myeloma cell lines against the NCATS MIPE library collection: FR4_PLB cell viability assay (AID 1918924; note: nearly all actives have a fitted effect of over 35% in size; note: potency is the fitted concentration of half-maximal effect)
Summary of the method: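 Approved and investigational drugs from MIPE 4.0 were added by pin tool to 500 cells per well. After 48 hours at 37C, ATP-based CellTiter-Glo luminescence indicated remaining viability.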

[7] = Primary redox qHTS assay for identification of artifact compounds. (AID 1845223);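 note: 0% = DMSO and 100% = reference compound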
Summary of the method: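 Redox-cycling detection via DTT (250 uM final) oxidation coupled to Amplex Red (25 uM)/HRP (250 mU/mL) in HBSS. 15 min preincubation plus 30 min after DTT, room temperature. Ex/Em 525/598 nm; 4-parameter Hill fit against DMSO and 10 uM DA3003.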

COc1cccc2cc(-c3nc(C4CCC(C(=O)O)CC4)n4ncnc(N)c34)[nH]c12 (centres undefined)
inactive: Potency [1] | Potency [2] | Potency [3] | outcome [5]
active: Potency [4] 26.7 µM | Potency [6] 0.187 µM

CN(C)c1ccc(C2Nc3ccc4ccccc4c3C3=C2C(=O)CC(C)(C)C3)cc1Br (centres undefined)
inactive: Potency [1] | Potency [2] | Potency [3] | Potency [4] | outcome [5] | outcome [7]

CNC(=O)c1ccccc1Sc1ccc2c(/C=C/c3ccccn3)n[nH]c2c1
active: Potency [3] 1.9 µM
inactive: Potency [1] | Potency [2] | Potency [4] | outcome [5] | outcome [7]

CC[C@H](Nc1ncnc2nc[nH]c12)c1nc2cccc(F)c2c(=O)n1-c1ccccc1
inactive: Potency [1] | Potency [2] | outcome [3] inactive [at 11.6 µM] | activity change, negative = thiol reactive [4] 52.7% [at 11.5 µM] | activity, negative = inhibition [5] -6.53% [at 11.6 µM] | redox activity (% of DA3003) [7] 6.84% [at 11.5 µM]
active: Potency [6] 20.9 µM

CCCS(=O)(=O)Nc1ccc(F)c(C(=O)c2c[nH]c3ncc(Cl)cc23)c1F
inactive: Potency [1] | Potency [2] | Potency [3] | Potency [4] | outcome [5] | outcome [7]

CNC(=O)c1ccc(C)c(-n2c(C)cc(OCc3ccc(F)cc3F)c(Br)c2=O)c1
inactive: Potency [1] | Potency [2] | Potency [3] | Potency [4] | outcome [5] | outcome [7]

CS(=O)(=O)c1ccc(C(=O)Nc2ccc(Cl)c(-c3ccccn3)c2)c(Cl)c1
inactive: Potency [1] | Potency [2] | Potency [3] | Potency [4] | outcome [5] | outcome [7] | Potency [6]

Clc1ccc(Nc2nnc(Cc3ccncc3)c3ccccc23)cc1
inactive: Potency [1] | Potency [2] | Potency [3] | Potency [4] | outcome [5] | outcome [7] | Potency [6]

CC1(C)Cc2c(-c3ccccc3)c(-c3ccc(Cl)cc3)c(CC(=O)O)n2C1
inactive: Potency [1] | Potency [2] | Potency [3] | Potency [4] | outcome [5]

CN(C(=O)c1ccc(F)cc1C(F)(F)F)C1CCN(c2nnc(-c3ccnn3C)c3ccccc23)CC1
inactive: Potency [1] | Potency [2] | Potency [3] | Potency [4] | outcome [5] | outcome [7]

COc1cc2nccc(Oc3ccc(NC(=O)NC4CC4)c(Cl)c3)c2cc1C(N)=O
active: Potency [6] 23.5 µM
inactive: Potency [1] | Potency [2] | Potency [3] | Potency [4] | outcome [5] | outcome [7]

CCOc1ccn(-c2ccc(F)cc2)c(=O)c1C(=O)Nc1ccc(Oc2ccnc(N)c2Cl)c(F)c1
inactive: Potency [1] | Potency [2] | Potency [3] | Potency [4] | outcome [5] | outcome [7]
active: Potency [6] 18.7 µM

O=C(NOC[C@H](O)CO)c1ccc(F)c(F)c1Nc1ccc(I)cc1F
inactive: Potency [1] | Potency [2] | Potency [3] | Potency [4] | outcome [5] | outcome [7] | Potency [6]

CCn1cc(C(=O)O)c(=O)c2cc(F)c(N3CCNC(C)C3)c(F)c21 (centres undefined)
inactive: Potency [1] | Potency [2] | Potency [6]

COc1ccc2c3n(c(=NC(=O)c4cccnc4)nc2c1OC)CCN3
active: Potency [6] 16.6 µM
inactive: activity, negative = inhibition [1] 0.782% [at 4.49 µM] | outcome [2] inactive [at 4.52 µM]

COc1ccc(COc2cc3oc(=O)c4cc(C(C)O)ccc4c3cc2OC)cc1 (centres undefined)
inactive: Potency [1] | Potency [2]
active: Potency [6] 13.2 µM

CCc1ccc(CCOc2ccc(CC3SC(=O)NC3=O)cc2)nc1 (centres undefined)
inactive: Potency [1] | Potency [2] | Potency [6]

O=c1ncn2nc(Sc3ccc(F)cc3F)ccc2c1-c1c(Cl)cccc1Cl
inactive: Potency [1] | Potency [2] | Potency [6]

Cc1cc2c(C(C)C)c(O)c(O)c(C=O)c2c(O)c1-c1c(C)cc2c(C(C)C)c(O)c(O)c(C=O)c2c1O
10.1 µM (active) and inactive: Potency [2]
active: Potency [6] 10.5 µM
inactive: Potency [1]

O=c1[nH]cnc2[nH]ncc12
inactive: Potency [1] | Potency [2] | Potency [6]

CCCCNc1cc(C(=O)O)cc(S(N)(=O)=O)c1Oc1ccccc1
inactive: Potency [1] | Potency [2] | Potency [6]

O=C(O)[C@@H](c1ccc(OCc2ccc3ccccc3n2)cc1)C1CCCC1
inactive: Potency [1] | Potency [2] | Potency [6]

Cn1cnc([N+](=O)[O-])c1Sc1ncnc2nc[nH]c12
active: Potency [6] 0.418 µM
inactive: Potency [1] | Potency [2]

O=C(O)CCc1ccc(NCc2cccc(Oc3ccccc3)c2)cc1
active: Potency [4] 1.68 µM
inactive: Potency [1] | Potency [2] | Potency [3] | outcome [5] | Potency [6]

OC(CCN1CCCCC1)(c1ccccc1)C1CC2C=CC1C2 (centres undefined)
inactive: Potency [1] | Potency [2] | Potency [6]

N#Cc1ccc(C(c2ccc(C#N)cc2)n2cncn2)cc1
inactive: Potency [1] | Potency [2]
active: Potency [6] 14.8 µM

CC(C)(C)NCC(O)c1ccc(O)c(CO)c1 (centres undefined)
inactive: Potency [1] | Potency [2] | Potency [6]

COc1cc(Oc2ccnc3cc(OC)c(OC)cc23)ccc1NC(=O)NC(C)c1nccs1 (centres undefined)
inactive: Potency [1] | Potency [2] | Potency [3] | Potency [4] | outcome [7]

Cn1c(=O)c(F)c(Nc2ccc(I)cc2F)c2c(=O)n(C[C@@H](O)CO)cnc21
inactive: Potency [1] | Potency [2] | Potency [6]

Cc1cn[nH]c1
inactive: Potency [1] | Potency [2]
active: Potency [6] 0.0526 µM
